Source: PubChem (National Center for Advancing Translational Sciences (NCATS))
This is a sample that favours compounds with a hit; in the whole collection about 6% have one here.
Tau FP inhib = qHTS for Inhibitors of Tau Fibril Formation, Fluorescence Polarization; Microtubule-associated protein tau (Homo sapiens), P10636; 0.39% of 280,000 active; Potency, µM (highest dose often 57.7 µM), actives largely listed as inhibitors; AID 1468, 2008; K18 P301L tau heparin fibrillization, Alexa594 FP, 6 h; also: nearly all actives have a fitted effect of over 55% in size
Target sequence (P10636 561-689 P618L limits assumed): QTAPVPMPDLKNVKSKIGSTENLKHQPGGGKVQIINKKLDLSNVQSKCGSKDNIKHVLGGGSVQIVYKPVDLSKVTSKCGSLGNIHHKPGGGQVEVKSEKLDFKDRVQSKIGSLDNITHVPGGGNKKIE
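Quantitative HTS format: compounds meet 15 uM recombinant K18 P301L tau and Alexa 594-tau tracer in 100 mM sodium acetate pH 7; 20 uM heparin triggers fibrillization at 37 C over 6 hr; FP gives the signal.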
Tau fluor counter = Counterscreen qHTS for Inhibitors of Tau Fibril Formation, Fluorescence Polarization; AID 1463, 2008; 0.93% of 280,000 active; tau K18 P301L Alexa594 fluorescence, heparin fibrillization; Potency, µM (highest dose often 57.7 µM); also: nearly all actives have a fitted effect of over 55% in size
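Human K18 P301L tau (15 uM unlabeled plus 0.24 uM Alexa 594-labeled, final) in 100 mM sodium acetate pH 7 was mixed with compound and 20 uM heparin and incubated 6 hr at 37 C.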
VDR inh = Inhibitors of the vitamin D receptor (VDR): qHTS; Potency, µM, hits mostly inhibitors; VDR-SRC2-3 peptide fluorescence polarization, 2 h; Vitamin D3 receptor (Homo sapiens), P11473; 0.93% of 400,000 active
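Two reagent solutions held at 4 deg C in the dark were dispensed, compounds pinned at 23 nl, and the mixture incubated 2 h at room temperature. Read-out: fluorescence polarization of VDR–SRC2-3 peptide binding.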
PLK1 PBD block = qHTS for Inhibitors of PLK1-PDB (polo-like kinase 1 - polo-box domain): Primary Screen. 2.8% of 360,000 active. AID 720504, 2013. Potency, µM, hits mostly inhibitors. Serine/threonine-protein kinase PLK1 (Homo sapiens), P53350. Plk1 PBD binding of FITC phosphopeptide, fluorescence polarization; also: series mostly up to about 57 µM; nearly all actives have a fitted effect of over 65% in size
Target sequence (P53350 whole entry, looked up, the tested form may be a part): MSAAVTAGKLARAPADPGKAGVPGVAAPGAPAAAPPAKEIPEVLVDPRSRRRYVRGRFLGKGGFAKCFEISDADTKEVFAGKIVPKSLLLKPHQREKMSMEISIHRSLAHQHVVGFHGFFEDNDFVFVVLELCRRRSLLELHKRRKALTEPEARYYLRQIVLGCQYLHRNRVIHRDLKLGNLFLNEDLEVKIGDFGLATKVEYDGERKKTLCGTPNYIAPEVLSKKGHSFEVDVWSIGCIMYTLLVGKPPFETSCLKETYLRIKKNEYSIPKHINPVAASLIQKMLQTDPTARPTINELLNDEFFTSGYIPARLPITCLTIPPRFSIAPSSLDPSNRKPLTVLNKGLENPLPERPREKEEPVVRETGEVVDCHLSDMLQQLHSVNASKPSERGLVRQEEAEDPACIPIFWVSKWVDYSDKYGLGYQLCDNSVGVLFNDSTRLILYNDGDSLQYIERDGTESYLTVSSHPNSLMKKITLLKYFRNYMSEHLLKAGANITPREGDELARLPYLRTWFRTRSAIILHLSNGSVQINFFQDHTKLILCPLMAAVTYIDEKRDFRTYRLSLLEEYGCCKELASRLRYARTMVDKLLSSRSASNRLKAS
Sfp inh = qHTS Assay for Inhibitors of Bacillus subtilis Sfp phosphopantetheinyl transferase (PPTase). Potency, µM, most hits filed as inhibitors. 4'-phosphopantetheinyl transferase ffp (Bacillus subtilis), Q9F4F7. 3.5% of 310,000 active. Biochemical Sfp PPTase activity, qHTS;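 also: the enzyme is Sfp with the accession as filed and its product quenches rhodamine fluorescence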
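Fluorescence-quenching assay: 15 nM Sfp-PPTase preincubated 15 min at room temperature with compound, then 5 uM rhodamine-CoA and 12.5 uM BHQ-2-labelled YbbR peptide added. Fluorescence (ex 525/em 598 nm) read at start and after 30 min; difference gives rate.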
Tau fibril ThT = qHTS for Inhibitors of Tau Fibril Formation, Thioflavin T Binding | Microtubule-associated protein tau (Homo sapiens), P10636 | recombinant tau K18 P301L (four-repeat tau fragment), heparin-induced fibrillization, ThT fluorescence | Potency, µM (highest dose often 57.4 µM), hits mostly inhibitors | 2.1% of 270,000 active | AID 1460, 2008; also: nearly all actives have a fitted effect of over 55% in size
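Heparin-induced (20 uM) aggregation of recombinant human K18 P301L tau, 15 uM unlabeled with 0.24 uM labeled, pH 7 acetate buffer, 6 hr at 37 C with compound. Fibrils quantified by 30 uM ThT fluorescence after 1 hr ambient incubation.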
Of the large screens only hits and unclear results are named; the others gave an inactive call; [ ] = dose if it differs, or a comment. Calls follow the shape of the dose curve; as a rule, active = well fitted curve in the direction sought with a large enough effect; inconclusive = small, poorly fitted or top-dose-only effect, or another doubt; inactive = no such curve, though single readings can be large; an effect the other way counts as inactive or inconclusive.

COc1ccc(CN(Cc2ccco2)c2cnc(S(C)(=O)=O)nc2C(=O)Nc2ccc(C)c(Cl)c2)cc1	none (no result: PLK1 PBD block, Sfp inh)
Cc1ccc(N=C2NC(=O)CS2)c(C)c1	none
Cn1c(N/N=C/c2ccccc2)nc2sc3c(c2c1=O)CCC3	Tau fluor counter 18µM[quencher], Tau fibril ThT inconclusive
Cc1ccc(/C=C2\CCCC3=C2NC(=S)NC3c2ccc(C)cc2)cc1 (stereo not drawn)	VDR inh inconclusive, PLK1 PBD block inconclusive, Sfp inh 25µM, Tau fibril ThT inconclusive
Cc1[nH]n(-c2ccccc2)c(=O)c1N=Nc1ccc(C#N)cc1	none (no result: Tau FP inhib, Tau fluor counter, Tau fibril ThT)
Cc1cc(C)n2nc(C(=O)NNC(=O)c3ccccc3)nc2n1	Sfp inh 79.4µM
COc1ccc(CCNC(=S)N2CCC(C(N)=O)CC2)cc1	PLK1 PBD block 34µM, Sfp inh 56µM
CC(C)(C)OC(=O)NCCCC[C@H](NC(=O)c1[nH]cnc1C(=O)Nc1ccc(CNC(=O)OC(C)(C)C)cc1)C(=O)OC(C)(C)C	Tau FP inhib inconclusive, Tau fluor counter inconclusive, Tau fibril ThT inconclusive
COc1cccc(C(=O)Nc2ccc3c(c2)C(=O)c2ccccc2C3=O)c1	Tau FP inhib inconclusive, Tau fluor counter inconclusive, PLK1 PBD block 26.7µM
O=c1c(-c2ccccc2)nc2cnc(N3CCOCC3)nc2n1Cc1cccs1	none (no result: Tau FP inhib, Tau fluor counter, PLK1 PBD block, Tau fibril ThT)
CC(C)CN1CCC2(CC1)CCN(S(=O)(=O)c1ccccc1)CC2	none (no result: Tau FP inhib, Tau fluor counter, PLK1 PBD block, Tau fibril ThT)
Cc1[nH]c2ccccc2c1C(=O)CSc1nccc(=O)[nH]1	PLK1 PBD block inconclusive
CNC(=O)N(O)C1N(/N=C/c2ccc(C)cc2)C(=S)SC1(C)C (stereo not drawn)	none (no result: Tau FP inhib, Tau fluor counter, Tau fibril ThT)
O=C1NC(=S)S/C1=C\c1cc(Cl)ccc1Cl	VDR inh inconclusive, PLK1 PBD block 21.2µM (no result: Tau FP inhib, Tau fluor counter, Sfp inh, Tau fibril ThT)
Cc1ccc(C2C(C(=O)c3cc4ccccc4o3)=C(O)C(=O)N2CCN2CCOCC2)o1 (stereo not drawn)	Sfp inh 50µM, Tau fibril ThT inconclusive
Nc1nc(N)c(N=O)c(Nc2cccc(Cl)c2)n1	none (no result: Tau FP inhib, Tau fluor counter, VDR inh, Sfp inh, Tau fibril ThT)
Cc1c(N2C(=O)/C(=C\c3ccc(N(C)C)cc3)N(C)C2=S)c(=O)n(-c2ccccc2)n1C	Tau fibril ThT 14µM
CCCC[C@]12Cc3ccccc3[C@H](O1)C1=C(O2)C(=O)c2ccccc2C1=O	none (no result: Tau FP inhib, Tau fluor counter, VDR inh, PLK1 PBD block, Tau fibril ThT)
Cc1cn([C@H]2C[C@H](O)[C@@H](/C=C/C(=O)NCCN3CCCCC3)O2)c(=O)[nH]c1=O	none (no result: Tau FP inhib, Tau fluor counter, VDR inh, Sfp inh, Tau fibril ThT)
CC(C)c1cc(C(=O)N/N=C/c2c[nH]c3ccccc23)n[nH]1	none (no result: Tau fibril ThT)
COc1ccc(COc2cc(-c3cccc(OC)c3)nc3ccc(NC(=O)c4ccc(Cl)cc4)cc23)cc1	Tau FP inhib 20µM
CC(=O)c1cccc(NC(=O)C2Cc3c(-c4cccc(C(N)=O)c4)ccnc3O2)c1 (stereo not drawn)	none (no result: Tau FP inhib, Tau fluor counter, VDR inh, Sfp inh, Tau fibril ThT)
CC(C)C[C@H](NC(=O)c1[nH]cnc1C(=O)Nc1ccc(Cl)cc1)C(=O)OC(C)(C)C	Tau FP inhib 11µM
CCN(CC)C(=O)CSc1nc(-c2cccs2)cc(-c2cccs2)c1C#N	VDR inh inconclusive, PLK1 PBD block 11.9µM, Sfp inh 7.94µM, Tau fibril ThT inconclusive
COc1cc(C(c2c(C)[nH][nH]c2=O)c2c(C)[nH][nH]c2=O)cc(Br)c1OC	VDR inh inconclusive, PLK1 PBD block 27µM (no result: Tau FP inhib, Tau fluor counter, Tau fibril ThT)
N#CCCN(C(=O)COC(=O)c1ccc2c(=O)n3c(nc2c1)CCC3)c1ccccc1	VDR inh inconclusive, PLK1 PBD block inconclusive
Cn1c(CNc2nc3ccccc3n2C)nc2ccccc21	none
OC[C@H]1O[C@@H](n2cnc3c(N[C@H]4C[C@H]5CC[C@@H]4C5)ncnc32)[C@H](O)[C@@H]1O	none (no result: PLK1 PBD block)
Cn1c(Cl)cnc1C1CC(=O)c2cc(Cl)ccc2O1 (stereo not drawn)	VDR inh 79.4µM, Sfp inh inconclusive, Tau fibril ThT inconclusive
CC(=O)c1ccc(Sc2nnc(C)s2)c([N+](=O)[O-])c1	none
Cc1cccc(N=Cc2cc3c(cc2[N+](=O)[O-])OCO3)c1	Tau FP inhib inconclusive, Tau fluor counter inconclusive, Tau fibril ThT 10µM
N[C@@H](CCC(=O)N[C@@H](CSN=O)C(=O)NCC(=O)O)C(=O)O	PLK1 PBD block inconclusive (no result: Tau FP inhib, Tau fluor counter, Sfp inh, Tau fibril ThT)
Cc1ccc(C(=O)NN=C2CCCC2)cc1C	none (no result: Tau FP inhib, Tau fluor counter, Sfp inh, Tau fibril ThT)
O=[N+]([O-])c1ccc(-c2nc(-c3cccs3)c(-c3cccs3)[nH]2)cc1	Tau FP inhib inconclusive, Tau fluor counter 7.9µM[quencher], Tau fibril ThT 5.6µM
COc1ccc(-c2noc(CSc3nnc(-c4ccncc4)n3-c3ccc(C)cc3)n2)cc1OC	none (no result: PLK1 PBD block, Sfp inh)
C#CCOc1c(/C=C\c2nc(O)c([N+](=O)[O-])c(=O)[nH]2)cc(Br)cc1OC	VDR inh 22µM (no result: Tau FP inhib, Tau fluor counter, Tau fibril ThT)
Cn1nc(C(=O)N2CCN(c3ccccc3)CC2)c2c1-c1ccccc1SC2	none (no result: PLK1 PBD block, Sfp inh)
CCCOC(=O)c1c(-c2ccc(C)cc2C)csc1NC(=O)C1C2CCC(O2)C1C(=O)O (stereo not drawn)	VDR inh inconclusive, PLK1 PBD block 12µM, Sfp inh inconclusive
